# Assay results reported in the supplement of paper PMC3334620.
# Whole data set: some 33,000 sequences, median “E-score (-0.5 to 0.5)” near -0.041, cut for the highest 2% near 0.37. The list comes from a sample in which the highest values are over-represented; it also holds similar and randomly drawn sequences.
# Target: T1, Ecm22 (UniProt Q05958)
# T1 sequence: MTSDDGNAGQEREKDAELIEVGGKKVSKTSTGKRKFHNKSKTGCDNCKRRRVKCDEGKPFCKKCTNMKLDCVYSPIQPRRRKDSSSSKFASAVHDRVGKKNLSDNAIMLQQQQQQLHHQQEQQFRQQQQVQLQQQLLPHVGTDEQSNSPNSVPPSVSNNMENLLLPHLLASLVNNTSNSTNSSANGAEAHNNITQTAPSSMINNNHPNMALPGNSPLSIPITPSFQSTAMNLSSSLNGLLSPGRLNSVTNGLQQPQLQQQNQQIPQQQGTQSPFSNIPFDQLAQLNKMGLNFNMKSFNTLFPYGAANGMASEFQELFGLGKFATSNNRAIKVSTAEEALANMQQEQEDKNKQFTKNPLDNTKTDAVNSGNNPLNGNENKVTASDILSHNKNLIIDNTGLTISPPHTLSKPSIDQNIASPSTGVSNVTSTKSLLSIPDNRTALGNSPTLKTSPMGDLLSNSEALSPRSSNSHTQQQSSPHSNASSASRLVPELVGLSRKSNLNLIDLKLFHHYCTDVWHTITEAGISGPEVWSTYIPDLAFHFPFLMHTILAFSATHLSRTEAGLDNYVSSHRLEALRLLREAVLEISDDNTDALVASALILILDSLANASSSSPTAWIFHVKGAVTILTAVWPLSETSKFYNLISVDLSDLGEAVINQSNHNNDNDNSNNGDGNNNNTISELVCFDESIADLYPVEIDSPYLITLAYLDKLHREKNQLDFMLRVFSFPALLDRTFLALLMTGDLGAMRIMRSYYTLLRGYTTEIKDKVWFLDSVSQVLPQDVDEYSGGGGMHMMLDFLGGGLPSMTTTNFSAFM
# Assay: PBM E-score (8-mer binding enrichment) (E-score (-0.5 to 0.5)); higher = stronger / more preferred TF binding
# Details: protein concentration: 200 nM; construct: GST-full length
# Procedure, shortened: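 Yeast transcription factors carrying a GST tag, as full-length proteins or DNA-binding domains, were produced by PURExpress in vitro transcription/translation. About 100-200 nM protein was applied to universal all-10-mer Agilent arrays, double-stranded by primer extension on fresh or once-stripped slides. Bound protein was detected with fluorescent anti-GST, and scans were normalised with masliner. The Universal PBM Analysis Suite gave each ungapped eight-base word, pooled with its reverse complement, an E-score, a modified Wilcoxon-Mann-Whitney statistic.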
row,Sequence,PBM E-score
1,GCATCCGC,-0.18
2,ACTCGCAG,0.0817
3,GACTCGTA,0.455
4,GATCGTGC,0.0469
5,GTACGGAC,0.372
6,TACGACAA,0.455
7,TGAACAAA,0.165
8,AAGCTTGT,0.0175
9,AGTAGTCG,0.238
10,CCAAACGC,0.177
11,GCGTACAA,0.243
12,GATGTTGC,0.00895
13,GCCCCCCA,-0.365
14,GCTCAGGA,-0.107
15,ATGAACGC,0.118
16,ATAAACTG,0.0158
17,CTCCGTTA,0.0433
18,GATCGATC,0.171
19,CGTTGGAG,-0.14
20,AAACTGTG,-0.214
21,GAACCCGC,0.0274
22,CCTACAGC,-0.318
23,ACGGCGAC,0.21
24,ATATTTAA,0.0866
25,CCATTTTC,-0.105

row,Sequence,PBM E-score
1,CCTCGTCC,-0.238
2,CGTATCAC,0.365
3,GGTTCCGA,-0.00514
4,CTGTCCCA,-0.11
5,AGCGCACG,0.097
6,GATTCGCA,0.227
7,ACACGGCA,0.108
8,ACGACGTC,0.393
9,CACGACAG,0.0642
10,GTAACGAC,0.289
11,CGTGTGTC,0.0878
12,ACGAAACA,0.335
13,ACCAGGCT,-0.198
14,CTGCGTTC,0.213
15,ACGTCTTC,-0.126
16,CGTAATAA,0.247
17,CAGGGCAA,-0.227
18,GGAGTGCA,0.0316
19,ATTGTACA,-0.0596
20,CCTCGCAG,0.0132
21,CTACGAAC,0.369
22,ATAACGAA,0.185
23,AAGAGGTC,-0.207
24,CTTACGCC,0.0486
25,CAACGAAG,0.277

row,Sequence,PBM E-score
1,CTGTTCCA,-0.186
2,ATTGTAGA,0.0824
3,AACGAGGT,0.447
4,GGCTCGTA,0.479
5,GCATCGGA,0.126
6,TCCGAAGA,0.0982
7,AGAACCCC,-0.179
8,GGCACAAA,-0.134
9,AAAACGAT,0.257
10,GGAGCACA,-0.107
11,CGTAGCTC,0.32
12,AGACGGTA,-0.121
13,ACGAGACG,0.394
14,AAAACGAC,0.363
15,TAAACAAA,0.114
16,AAACGACA,0.467
17,ACGAACGG,0.392
18,ACGGCGAG,0.214
19,AGTATTTA,-0.0192
20,GCCCGGCC,-0.229
21,GCCACTCA,-0.196
22,AACTTAGA,-0.0444
23,GCTGCATA,-0.114
24,CCACAGTC,-0.189
25,CCTTGAAA,-0.0768

row,Sequence,PBM E-score
1,GGACGAAA,0.108
2,AGTTCCCA,0.0586
3,ATGGAACG,0.402
4,CTGCGAAG,-0.0466
5,GATAGACC,0.0888
6,AGTACAGA,0.0225
7,AGGGAGAT,-0.275
8,CAGCTGCA,-0.385
9,ATCGCTTA,0.327
10,TCCGTACA,0.379
11,CCGTATAA,0.473
12,GACGAAAA,0.196
13,ACCGGATG,0.0481
14,AATACTAG,0.0461
15,CATAAACG,0.437
16,ACGCCAGG,0.0457
17,CATACCGC,-0.0365
18,AAGTAGCA,-0.137
19,AGTAAACG,0.427
20,ATCGTGGG,-0.0631
21,ACGAGCGG,0.386
22,CCGAGGCG,0.0444
23,AGTGCCAA,-0.0554
24,CCTCGGCA,0.165
25,TTCAAGAA,0.0932

row,Sequence,PBM E-score
1,CTACGAAG,0.297
2,ATACGATC,0.457
3,GTCTCGGA,0.242
4,CGATCTAA,0.0461
5,CACGAGGA,0.196
6,ATGTTACA,-0.0708
7,GGGAGAAA,-0.141
8,CCGATACG,0.326
9,CCGGTCAC,-0.0785
10,GCCTCTAC,-0.123
11,CTAACGAG,0.331
12,GGTACTAA,0.0853
13,CCCGTAGG,-0.158
14,CATCGTTC,0.428
15,GACGTTTA,0.303
16,AACATTCT,-0.0433
17,CGATCGTA,0.437
18,ATCGTTAG,0.201
19,ATTCGTTC,0.432
20,ACGGGAGC,0.225
21,TCTAGGAA,-0.0513
22,ACCTACCG,-6e-05
23,CGACTGAA,0.163
24,GATGAGGA,-0.0394
25,GACGATCA,-0.0466

row,Sequence,PBM E-score
1,ACTCCGGC,0.0584
2,AGATACGC,0.196
3,ACGAAACG,0.411
4,CCACGATA,0.0166
5,CAACGAGA,0.378
6,CGTCTAAC,-0.0542
7,GCACGGTA,-0.0289
8,GGTATATA,0.168
9,GGGTACAA,-0.0303
10,AAGGACAC,-0.168
11,CGCAAGCG,0.142
12,ACGCTACG,0.382
13,GATACGCC,0.162
14,GGAAATCC,-0.00159
15,CGGACCCG,0.21
16,CGTCCGCC,-0.111
17,CAGAACGG,0.075
18,ACTCATGC,-0.0706
19,CAACGACC,0.278
20,CTTGTGGC,-0.239
21,GCGAGTAC,0.324
22,CCAACGAG,0.093
23,GTTAAACA,0.00429
24,GCGTTGAA,0.218
25,ACGATAAT,0.309

row,Sequence,PBM E-score
1,GGTGTGAC,-0.177
2,CGCTCGTA,0.467
3,CGACGGGA,0.227
4,GTATAAAC,0.403
5,AACTGCAA,-0.138
6,AGCGCTGC,-0.158
7,AGGGACGG,-0.256
8,AGGGACAC,-0.0536
9,ACGAGGAC,0.42
10,CGTACCGA,0.447
11,CGAGCAAC,0.168
12,TAATCGTA,0.418
13,CGGTTCGC,0.151
14,AACGACGA,0.444
15,CGTTCCCC,0.428
16,CGAGTCAC,0.106
17,CGGTCGGA,0.0409
18,AGACGAGA,0.166
19,CGGGTACG,0.452
20,TCAACTGA,-0.205
21,GAACGATA,0.416
22,AGGTATTA,-0.0627
